Screening data from PubChem.
Hits are enriched below; roughly 2.3% of the tested compounds scored in any of these assays.
ERp5 inh = blocks human ERp5 reductase activity on insulin; ERp5 insulin aggregation, absorbance 650 nm, 90 min; 350,000 tested, 0.05% active; inhibition, % at 9.99 µM; Q15084;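 active = mean replicate inhibition above about 25%, with every replicate also reaching it, limit read from the data, passing the limit was not always enough; inconclusive = only one of those two criteria met; inactive = neither criterion met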
SIRT5 inh = inhibitors of human sirtuin-5 desuccinylase. Q9NXA8. Purified SirT5, succinyl-peptide AMC, trypsin-coupled fluorescence. inhibition, % at 15 µM. 330,000 tested, 1.1% active; in the data active = inhibition above about 15%; inconclusive = no clear call, values can overlap the other calls
Target sequence (Q9NXA8 whole entry, looked up): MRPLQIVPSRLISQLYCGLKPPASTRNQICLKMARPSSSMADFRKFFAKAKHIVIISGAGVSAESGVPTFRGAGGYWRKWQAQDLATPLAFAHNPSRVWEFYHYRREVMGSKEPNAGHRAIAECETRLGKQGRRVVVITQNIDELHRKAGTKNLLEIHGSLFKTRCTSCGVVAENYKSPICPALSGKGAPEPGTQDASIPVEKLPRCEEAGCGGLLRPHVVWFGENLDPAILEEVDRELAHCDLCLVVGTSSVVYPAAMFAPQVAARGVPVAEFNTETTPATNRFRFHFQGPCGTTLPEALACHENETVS
PDI inh = PDI (human) enzyme inhibition. inhibition, % at 10 µM. P07237. 350,000 tested, 0.052% active. PDI insulin aggregation turbidity, A650, 90 min. AID 588391;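 active = mean inhibition across replicates of 30% or more, whatever share of single replicates reach that level; inconclusive = mean inhibition below 30% while every single replicate reaches 30%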
Rtt109 HAT inh = C. albicans Rtt109 histone acetyltransferase inhibition; purified Rtt109/Vps75, ThioGlo CoA-SH fluorescence, 4 h; inhibition, % at 34.9 µM; 330,000 tested, 0.16% active; Q5AAJ8; AID 540336;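 active = inhibition of at least 50% in every replicate; inconclusive = best replicate reaches 50% inhibition but some replicates fall short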
Target sequence (Q5AAJ8 whole entry, looked up): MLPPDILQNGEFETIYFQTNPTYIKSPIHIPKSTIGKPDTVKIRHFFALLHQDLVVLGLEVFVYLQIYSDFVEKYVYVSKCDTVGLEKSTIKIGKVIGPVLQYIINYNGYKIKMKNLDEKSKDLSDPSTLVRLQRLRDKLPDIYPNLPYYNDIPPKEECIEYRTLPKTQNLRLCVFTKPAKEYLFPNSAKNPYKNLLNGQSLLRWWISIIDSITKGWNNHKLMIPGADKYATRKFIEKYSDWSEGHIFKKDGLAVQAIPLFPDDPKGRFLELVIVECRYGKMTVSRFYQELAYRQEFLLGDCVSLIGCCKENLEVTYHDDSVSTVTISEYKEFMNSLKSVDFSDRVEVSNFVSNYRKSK
DENV2 CPE rescue = protects cells from dengue virus 2 cytopathic effect; DENV2-infected cells, cytopathic effect rescue, plate reader; CPE inhibition, % at 9.99 µM; 350,000 tested, 1.7% active; in the data active = CPE inhibition above about 20%, passing the limit was not always enough; inconclusive = no clear call, values can overlap the other calls; tested in BHK-21 cells
Each line names hits and unclear results; the compound was inactive in the other large screens; ! = not confirmed by another sample.

C[C@H](CO)N1C[C@H](C)[C@@H](CN(C)Cc2ccc(Oc3ccccc3)cc2)Oc2c(NC(=O)c3ccc(-c4nccs4)cc3)cccc2C1=O	SIRT5 inh 15.9 (no result: PDI inh, Rtt109 HAT inh)
COc1ccccc1Nc1nc(NCCCCO)nc(N2CCCC2)n1	DENV2 CPE rescue 86 (no result: SIRT5 inh)
COc1cccc(NC(=O)N2[C@@H]3CNC[C@H]2C3c2ccc(/C=C/c3ccccc3)cc2)c1 (stereo not given in full)	DENV2 CPE rescue 89! (no result: PDI inh, Rtt109 HAT inh)
CC(=O)NC[C@@H]1[C@H](c2ccc(-c3ccccc3F)cc2)[C@H](CO)N1C(=O)C1CC1	none (no result: PDI inh, Rtt109 HAT inh)
O=C(Oc1ccccc1)c1cccc2cccc(C(=O)Oc3ccccc3)c12	none (no result: PDI inh, Rtt109 HAT inh)
O=C(Nc1ccc(F)cc1)N[C@H]1CC[C@@H](CCNC(=O)c2ccccc2F)O[C@@H]1CO	none (no result: PDI inh, Rtt109 HAT inh)
COc1ccc(S(=O)(=O)N(C)C[C@@H]2Oc3ccc(NC(=O)Nc4cccc5ccccc45)cc3C(=O)N([C@@H](C)CO)C[C@@H]2C)cc1	DENV2 CPE rescue inconclusive (no result: PDI inh, Rtt109 HAT inh)
Cc1ccccc1S(=O)(=O)N1CCCCN2[C@H](CO)[C@@H](c3ccc(-c4ccccc4)cc3)[C@H]2C1	SIRT5 inh 19 (no result: PDI inh, Rtt109 HAT inh)
C=CCOC(=O)C1=C[C@H](c2ccc(C(F)(F)F)cc2)[C@@H](CCCO)[C@H](OCC)O1	none
Cc1ccc(CN2CC(=O)N3[C@H](CO)[C@H](c4ccc(Br)cc4)[C@@H]3C2)cc1	none (no result: PDI inh, Rtt109 HAT inh)
NC(=O)c1cc2cc(Cl)ccc2oc1=Nc1cccc(C(F)(F)F)c1	DENV2 CPE rescue 66
COc1ccc(NC(=O)N2C[C@H](O)COC[C@@H]3O[C@@H](CC(=O)N4CCCCC4)CC[C@H]32)cc1	SIRT5 inh 25 (no result: PDI inh, Rtt109 HAT inh)
CO[C@H]1O[C@H](CO)[C@@H](OC(=O)Nc2ccccc2)[C@H](OC(=O)Nc2ccc3c(c2)OCO3)[C@@H]1OC(=O)Nc1ccc2c(c1)OCO2	none (no result: PDI inh, Rtt109 HAT inh)
COCC(=O)N(C)C[C@@H]1Oc2ncc(C#Cc3ccccc3)cc2C(=O)N([C@@H](C)CO)C[C@@H]1C	none (no result: PDI inh, Rtt109 HAT inh)
COc1ccc(S(=O)(=O)N(C)C[C@H]2OCCCC[C@@H](C)Oc3ccc(NS(=O)(=O)c4ccccc4)cc3C(=O)N([C@@H](C)CO)C[C@H]2C)cc1	DENV2 CPE rescue 56 (no result: PDI inh, Rtt109 HAT inh)
O=C(C[C@@H]1C[C@H]2c3cc(NC(=O)CC4CC4)ccc3O[C@H]2[C@@H](CO)O1)NCc1ccc(-c2ccccc2)cc1	ERp5 inh 59 (no result: PDI inh, Rtt109 HAT inh)
O=C(Cc1cccnc1)N1CC[C@@H]2[C@@H](CO)Nc3ccc(C#Cc4ccccc4F)cc3[C@@H]21	none (no result: PDI inh, Rtt109 HAT inh)
CN(C)CC(=O)N[C@@H]1CC[C@@H](CCNC(=O)Nc2ccc(C(F)(F)F)cc2)O[C@H]1CO	none (no result: PDI inh, Rtt109 HAT inh)
C[C@@H]1CN([C@H](C)CO)C(=O)c2cc(NS(=O)(=O)c3cccs3)ccc2O[C@@H](C)CCCCO[C@@H]1CN(C)Cc1ccc(C(F)(F)F)cc1	SIRT5 inh 19 (no result: PDI inh, Rtt109 HAT inh)
C[C@H]1CN([C@@H](C)CO)C(=O)c2cc(NS(=O)(=O)c3ccc(F)cc3)ccc2O[C@H]1CN(C)S(=O)(=O)c1ccc(Cl)cc1	DENV2 CPE rescue 26 (no result: PDI inh, Rtt109 HAT inh)
COCCNC(=O)C[C@@H]1CC[C@H]2[C@H](COc3ccc(NC(=O)Nc4cccc(F)c4)cc3C(=O)N2C)O1	SIRT5 inh 23 (no result: PDI inh, Rtt109 HAT inh)
COc1ccc(C#Cc2cnc3c(c2)C(=O)N([C@H](C)CO)C[C@H](C)[C@H](CN(C)CC2CCCC2)O3)cc1	DENV2 CPE rescue 40 (no result: PDI inh, Rtt109 HAT inh)
Cn1cnc(S(=O)(=O)N2C[C@H](O)COC[C@H]3O[C@H](CC(=O)NC4CCCC4)CC[C@@H]32)c1	none (no result: PDI inh, Rtt109 HAT inh)
COCC(=O)Nc1ccc2c(c1)OC[C@H](C)N(Cc1ccccc1)C[C@@H](C)[C@@H](OC)CN(C)C2=O	none (no result: PDI inh, Rtt109 HAT inh)
C[C@@H]1CN([C@@H](C)CO)C(=O)Cc2cc(NC(=O)C3CC3)ccc2O[C@H]1CN(C)Cc1ccncc1	none (no result: PDI inh, Rtt109 HAT inh)
C=CCOC(=O)C1=C[C@@H](c2ccc(Br)cc2)C[C@@H](OCc2ccc(CO)cc2)O1	SIRT5 inh 26!
Cc1cc(C(=O)Nc2cccc3c2O[C@H](CN(C)Cc2ccccc2)[C@H](C)CN([C@@H](C)CO)C3=O)n(C)n1	none (no result: PDI inh, Rtt109 HAT inh)
O=C(Nc1nc(-c2ccc3c(c2)OCO3)cs1)C1COc2ccccc2O1 (stereo not given)	SIRT5 inh 16 (no result: PDI inh)
COc1ccc(-c2ccccc2[C@@H]2[C@@H](C#N)N(C(=O)C3CC3)[C@H]2CO)cc1	DENV2 CPE rescue 26.5 (no result: SIRT5 inh, PDI inh, Rtt109 HAT inh)
C[C@H](CO)N1C[C@H](C)[C@@H](CN(C)C(=O)Cc2ccccc2)Oc2ncc(-c3ccc(F)cc3)cc2C1=O	none (no result: PDI inh, Rtt109 HAT inh)
COC(=O)C[C@@H]1CC[C@@H]2[C@@H](COc3ccc(NC(=O)NCc4ccccc4)cc3C(=O)N2C)O1	none (no result: ERp5 inh, SIRT5 inh, PDI inh, Rtt109 HAT inh)
Cc1ccc(CNC(=O)COC(=O)CCC(=O)c2cccs2)cc1	SIRT5 inh 19
CCCNC(=O)N(C)C[C@@H]1Oc2ncc(C#CC3(O)CCCC3)cc2C(=O)N([C@H](C)CO)C[C@@H]1C	none (no result: PDI inh, Rtt109 HAT inh)
COc1ccc(S(=O)(=O)NC[C@@H]2CC[C@H]3[C@H](CN3Cc3cc(F)ccc3F)O2)cc1	none (no result: PDI inh, Rtt109 HAT inh)
COc1cccc(C(NC(C)=O)c2nc(/C=C/c3ccccc3)cs2)c1 (stereo not given)	DENV2 CPE rescue 30 (no result: SIRT5 inh, Rtt109 HAT inh)
Cc1ccc(S(=O)(=O)Nc2ccc3c(c2)C(=O)N([C@H](C)CO)C[C@@H](C)[C@H](CN(C)S(=O)(=O)c2cccs2)OCCCC[C@H](C)O3)cc1	SIRT5 inh 17, DENV2 CPE rescue inconclusive (no result: PDI inh, Rtt109 HAT inh)
C[C@@H]1CN([C@@H](C)CO)C(=O)c2cccc(NC(=O)Nc3ccc(F)cc3)c2O[C@@H]1CN(C)C(=O)Nc1ccc(F)cc1	none (no result: PDI inh, Rtt109 HAT inh)
COc1ccc(S(=O)(=O)N(C)C[C@H]2OCCCC[C@H](C)Oc3ccc(NS(C)(=O)=O)cc3C(=O)N([C@H](C)CO)C[C@@H]2C)cc1	DENV2 CPE rescue 20 (no result: PDI inh, Rtt109 HAT inh)
C=CC[C@H](CC(=O)N(CCO)Cc1ccccc1)C(=O)N[C@H](COC(=O)[C@H](CC=C)CC(=O)OC(C)(C)C)Cc1ccccc1	none (no result: SIRT5 inh, DENV2 CPE rescue)
NC(=O)C1CCN(c2nc(-c3ccccc3F)cs2)CC1	none (no result: SIRT5 inh)
Cc1ccccc1Nc1ccc2nonc2c1[N+](=O)[O-]	SIRT5 inh 29
CN(C)C(=O)c1ccc(-c2ccccc2[C@@H]2[C@@H](C#N)N(C(=O)C3CC3)[C@@H]2CO)cc1	DENV2 CPE rescue 39.9 (no result: PDI inh, Rtt109 HAT inh)
C[C@@H]1CN([C@@H](C)CO)C(=O)c2cccc(NC(=O)c3ccc(-c4nccs4)cc3)c2O[C@@H]1CN(C)Cc1ccccc1	SIRT5 inh 15.4 (no result: PDI inh, Rtt109 HAT inh)
C[C@@H]1CN([C@@H](C)CO)C(=O)c2cccc(NS(=O)(=O)c3ccc(F)cc3)c2O[C@H]1CN(C)C	none (no result: PDI inh, Rtt109 HAT inh)
CC(C)NC(=O)Nc1ccc2c(c1)CC(=O)N([C@@H](C)CO)C[C@@H](C)[C@H](CN(C)S(C)(=O)=O)O2	none (no result: PDI inh, Rtt109 HAT inh)
C[C@@H]1CN([C@@H](C)CO)S(=O)(=O)c2ccc(/C=C/c3ccccc3)cc2O[C@@H]1CN(C)C(=O)NC1CCCCC1	SIRT5 inh 28 (no result: PDI inh, Rtt109 HAT inh)
Cn1c(COc2ccccc2)nnc1SCC(=O)Nc1nnc(C2CC2)s1	ERp5 inh 27
COCC(=O)N1C[C@H]2[C@@H](c3ccccc31)[C@@H](CO)N2Cc1cc(F)ccc1F	none (no result: PDI inh, Rtt109 HAT inh)
COc1cccc(S(=O)(=O)N2C[C@@H](O)COC[C@@H]3O[C@@H](CC(=O)N4CCCCC4)CC[C@H]32)c1	DENV2 CPE rescue 29 (no result: PDI inh, Rtt109 HAT inh)
CO[C@H]1CN(C)C(=O)c2cc(NC(=O)CC(F)(F)F)ccc2OC[C@@H](C)NC[C@H]1C	DENV2 CPE rescue 26 (no result: PDI inh, Rtt109 HAT inh)
Cc1cccc(S(=O)(=O)N2C[C@@H](O)COC[C@@H]3O[C@@H](CC(=O)NCCCN4CCOCC4)CC[C@H]32)c1	none (no result: PDI inh, Rtt109 HAT inh)
